Assay results from PubChem BioAssay (NCI).
About 83,000 compounds went through this panel and 20% of them were active in at least one assay; those are over-represented in the sample as a whole.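 Single-concentration screen, 48 h exposure, 96-well plates. Endpoint: percent growth. Below 10 = active.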 A number with no mark means an inactive call. Activity calls are given as the source filed them.

What follows are molecules tested on SK-MEL-5 melanoma (assay: NCI-60 one-dose screen, 48 h (100 = growth as untreated, 0 = no growth, -100 = all killed)). Settings: 10 µM unless noted.

SMILES | growth
OC(c1ccccc1)(c1ccccc1)c1ccccc1-c1ccccc1 | 96.4%
Clc1ccc(-c2nc(-c3c[nH]c4ncccc34)cs2)cc1 | 84.1% [100 µM]
CC(=O)c1cc(-c2ccccc2N)n(-c2ccc3c(c2)OCO3)c1C | 2.46% (active)
CC1O[C@@H]2C[C@@](O)([C@H]1O)n1c3ccccc3c3c4c(c5c6ccccc6n2c5c31)C(=O)NC4=O (stereo partly drawn) | 1.39% (active)
COC(=O)/C(CCC=C(C)C)=C1\[C@@H](OC(C)=O)C[C@@]2(C)[C@H]1CC(=O)[C@H]1[C@@]3(C)CCC(N4CCCC4)[C@@H](C)[C@@H]3CC[C@@]12C (stereo partly drawn) | 99.2%
CN(C)c1ccc(/C=C2/C=C(c3ccccc3)OC2=O)cc1 | 87%
COc1cc(-c2nc3occn3c2-c2ccnc(NCCCNS(=O)(=O)c3ccccc3)n2)ccc1F | -22.4% (active)
CCOC(=O)c1c2c(n3c1NCC3)-c1ccccc1C2=O | 93.3%
C/C(=N\Nc1nc(C)cs1)c1cc2ccccc2o1 | 92%
CCOC(=O)C1=C(c2ccccc2)N=c2s/c(=C/c3ccc(Br)cc3)c(=O)n2C1c1ccc(O)cc1 (stereo not drawn) | 91.9%
COc1ccc(C2CC(c3ccc(Nc4nc(Nc5ccc(F)cc5)nc(Nc5ccc(F)cc5)n4)cc3)=NN2C(C)=O)cc1 (stereo not drawn) | 71.6%
c1ccc2cc(Cn3c[n+](Cc4ccc5ccccc5c4)c4ccccc43)ccc2c1 | -98.1% (active)
CN1CCN(c2ccc3c(c2)nc(NNC(=O)c2cnccn2)c2cccn23)CC1 | 31.2%
